# Test results reported in PubChem BioAssay (NCI).
# This is part of a sample that, as a whole, favours compounds with a hit. Of some 83,000 tested, about 20% had one in any assay.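 Single-concentration screen, 48 h exposure, 96-well plates. Endpoint: percent growth. Below 10 = active.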 Unmarked numbers belong to inactive results. The source made the active and inactive calls.
# How the values were obtained:
# Experiment in all cases: NCI-60 one-dose screen, 48 h (100 = growth as untreated, 0 = no growth, -100 = all killed)
# RPMI-8226 leukemia = details: 10 µM
# OVCAR-8 ovarian = details: 10 µM
# OVCAR-5 ovarian = details: 10 µM
# OVCAR-4 ovarian = details: 10 µM
# SK-OV-3 ovarian = details: 10 µM
# IGROV1 ovarian = details: 10 µM
# OVCAR-3 ovarian = details: 10 µM
# HS 578T breast = details: 10 µM
# NCI/ADR-RES ovarian = details: 10 µM
# BT-549 breast = details: 10 µM
# MDA-MB-435 melanoma = details: 10 µM
# SW-620 colon = details: 10 µM
# MCF7 breast = details: 10 µM unless noted
# HCT-116 colon = details: 10 µM
# HCC-2998 colon = details: 10 µM
# T-47D breast = details: 10 µM
# KM12 colon = details: 10 µM
# SR leukemia = details: 10 µM
Compound,growth (RPMI-8226 leukemia),growth (OVCAR-8 ovarian),growth (OVCAR-5 ovarian),growth (OVCAR-4 ovarian),growth (SK-OV-3 ovarian),growth (IGROV1 ovarian),growth (OVCAR-3 ovarian),growth (HS 578T breast),growth (NCI/ADR-RES ovarian),growth (BT-549 breast),growth (MDA-MB-435 melanoma),growth (SW-620 colon),growth (MCF7 breast),growth (HCT-116 colon),growth (HCC-2998 colon),growth (T-47D breast),growth (KM12 colon),growth (SR leukemia)
Cc1cc2nc(CC(=O)c3cccc([N+](=O)[O-])c3)c(=O)[nH]c2cc1C,88.4%,92.7%,92.1%,89.4%,108%,91.4%,102%,72.6%,83.9%,87%,93.9%,93.7%,74.8%,54.8%,89.9%,–,–,–
O=C(Nc1ccccc1C(=O)NCC1CC1)c1cccs1,97.4%,99.4%,99.9%,98.7%,110%,118%,117%,114%,101%,99.9%,105%,109%,106%,93.7%,103%,106%,107%,–
Cc1cc(C)c(N)c(S(=O)(=O)O)c1,–,104%,–,98.9%,94.6%,108%,113%,–,–,–,98.9%,111%,92.1%,93.6%,91.2%,93.2%,115%,81.4%
N#CC(=Nc1cccc(F)c1)C1=C(O)c2ccccc2C1=O,82%,85.4%,103%,88.9%,98.7%,100%,92.7%,99.7%,89.1%,89.2%,99.4%,95.4%,83.2%,97%,101%,83.2%,102%,–
O=C1OC(c2ccc(F)cc2)CC1CN1CCOCC1 (configuration not stated),75.6%,99.5%,112%,101%,107%,104%,101%,113%,101%,95.5%,109%,102%,97.6%,92.5%,98.8%,93.6%,102%,–
CCOC(=O)CCCS(C)(=O)=O,124%,108%,97.4%,103%,103%,120%,127%,101%,103%,100%,119%,105%,92.6%,110%,91%,102%,108%,–
CCCC(=O)c1cc(C)ccc1OC,110%,111%,101%,106%,109%,94.1%,112%,118%,112%,107%,116%,114%,103%,107%,111%,105%,110%,–
CC1(C)N=C(N)N=C(N)N1c1ccc(Cl)cc1,–,30.8%,–,55%,61%,35.9%,69.9%,–,–,76%,28.8%,34.3%,41.1%,25.1%,36.8%,94.6%,50.1%,52.7%
CC1CC(O)CC(C)(C)C1 (configuration not stated),–,102%,–,116%,103%,103%,93.5%,–,110%,102%,101%,110%,101%,99.8%,109%,104%,90.3%,106%
S=C1NCc2cncnc2N1,102%,104%,97.8%,105%,102%,111%,112%,105%,106%,100%,101%,109%,93.4%,99.1%,106%,105%,106%,–
O=C(O)/C=C/C(=O)NCc1ccccc1,94.7%,108%,107%,107%,112%,98.4%,109%,113%,102%,104%,101%,109%,91.9%,106%,95.7%,98.5%,104%,–
NCC(=O)CCC(=O)O,118%,104%,120%,98%,99.8%,112%,111%,108%,107%,110%,108%,108%,–,114%,97.4%,100%,108%,–
CN(C)CCN(Cc1ccccc1)c1ccccc1,–,115%,125%,–,110%,124%,121%,112%,103%,119%,95%,102%,112%,113%,105%,95%,113%,88.1%
O=C1C=C(O)C(=O)C=C1O,–,103%,–,118%,87.9%,111%,107%,–,101%,103%,109%,104%,96.5%,105%,111%,93.9%,107%,98.2%
COCCCNC(=O)c1nnn2c1nc(N)c1cc(Cl)ccc12,96.9%,103%,109%,90.7%,79.2%,78.6%,81.1%,90.4%,93.9%,79.2%,10.9%,81%,73.4%,77.6%,89.4%,79%,50.2%,–
Cc1c(O)cnc2nn(-c3ccccc3)c(=N)n12,113%,103%,106%,95.8%,108%,113%,113%,127%,108%,108%,107%,102%,97.5%,101%,98.4%,100%,95.8%,–
O=C(CC(=O)c1ccccc1O)c1ccccc1,87.6%,73%,101%,90.6%,98.9%,98.3%,90.9%,106%,64.4%,77.5%,102%,86.4%,76.4%,76.6%,107%,79.7%,92.8%,–
CCCC[P+](c1ccccc1)(c1ccccc1)c1ccccc1,–,43.4%,62.6%,–,87.2%,49.1%,43.5%,80.2%,106%,17.8%,–,64.5%,24.1%,39.2%,32.2%,26.5%,23.2%,41.2%
CN(C)C(=O)Oc1cccc([N+](C)(C)C)c1,117%,103%,104%,83.9%,107%,115%,115%,107%,114%,112%,105%,108%,87%,109%,106%,99.8%,102%,–
CC1(C)OC(=O)C(c2ccsc2)C(=O)O1,–,109%,–,102%,106%,–,106%,99%,97.7%,124%,101%,108%,104%,92.1%,107%,90.4%,102%,103%
CC1SC(N)=NC1=O (configuration not stated),96.7%,105%,85.9%,117%,115%,108%,116%,108%,106%,123%,109%,112%,103%,108%,107%,106%,–,–

Compound,growth (RPMI-8226 leukemia),growth (OVCAR-8 ovarian),growth (OVCAR-5 ovarian),growth (OVCAR-4 ovarian),growth (SK-OV-3 ovarian),growth (IGROV1 ovarian),growth (OVCAR-3 ovarian),growth (HS 578T breast),growth (NCI/ADR-RES ovarian),growth (BT-549 breast),growth (MDA-MB-435 melanoma),growth (SW-620 colon),growth (MCF7 breast),growth (HCT-116 colon),growth (HCC-2998 colon),growth (T-47D breast),growth (KM12 colon),growth (SR leukemia)
CC(CN1CCCCC1)NC(=O)c1scnc1-c1ccccc1 (configuration not stated),101%,100%,118%,108%,103%,105%,112%,195%,99.4%,101%,101%,106%,103%,93.8%,96.8%,98.7%,106%,–
COc1cc(/C=C/C(=O)c2ccccc2)cc(OC)c1OC,24.3%,59.8%,66.6%,65%,79%,98.6%,59%,106%,43.1%,72%,13.7%,12.3%,9.65% (active),20.6%,94.3%,91.4%,12.6%,–
CCc1ccc(/C(C#N)=C/C=C/c2ccccc2)cc1,–,34.3%,77.7%,–,–,35.9%,-11.2% (active),39.7%,8.57% (active),68.5%,-17.5% (active),21%,16.2%,33.5%,60.8%,35.3%,35.1%,3.53% (active)
O=C1OC(=O)C2C1C1(Cl)C(Cl)=C(Cl)C2(Cl)C2C(=O)OC(=O)C21 (configuration not stated),96.4%,100%,106%,101%,102%,109%,112%,113%,108%,103%,101%,113%,95.8%,102%,108%,95.4%,106%,–
c1csc(-c2cc(-c3cc(-c4cccs4)[nH]n3)n[nH]2)c1,94.6%,104%,104%,101%,97%,89.3%,118%,74.6%,99.5%,90.7%,114%,104%,75.5%,91.4%,111%,–,105%,–
COc1cc2cc(OC(C)=O)c3cc4c(cc3c2c(OC)c1OC)OCO4,97.4%,102%,92.3%,111%,–,107%,101%,91.4%,95.7%,104%,102%,96.9%,93.6%,104%,107%,106%,99.8%,–
COC(=O)CCCCC1=CCC2C(=O)C=C(O)C2C1 (configuration not stated),100%,98%,107%,103%,98.6%,103%,–,108%,103%,98.7%,110%,106%,94.9%,102%,132%,98.9%,–,–
O=[N+]([O-])c1ccccc1S(=O)c1ccccc1[N+](=O)[O-],84.5%,99.9%,120%,67%,99.9%,–,103%,106%,91.5%,95.3%,72.2%,44.6%,95.2%,51.8%,–,73.1%,–,–
OCCN(CCO)C(=S)S,111%,100%,120%,118%,127%,111%,121%,99.7%,105%,110%,108%,106%,98.2%,109%,113%,–,107%,–
Oc1ccc(O)cc1,67.6%,94.6%,123%,105%,114%,108%,–,104%,92.4%,82.7%,99.7%,112%,–,107%,114%,114%,103%,–
Cc1cc(NC(=O)CSCC(=O)O)no1,120%,99.3%,99.6%,107%,99.3%,114%,–,78%,107%,98.7%,105%,102%,91.9%,101%,113%,–,107%,–
COc1ccc2c(NCCCCCCCCNc3c4ccccc4nc4cc(OC)ccc34)c3ccccc3nc2c1,-60.3% (active),-42.6% (active),-91.8% (active),-96.6% (active),-100% (active),–,-100% (active),-45.9% (active),9.56% (active),-95.9% (active),-100% (active),-100% (active),-100% (active),-100% (active),-100% (active),-74.6% (active),-100% (active),–
COc1ccc(/C=C/c2cccc[n+]2C)cc1,90.3%,105%,95.8%,107%,78.8%,85.3%,103%,119%,–,89.8%,100%,79.9%,96%,106%,83.6%,97.4%,–,–
Cc1ccc(/C=C2\SC(=S)N(c3ccc(F)cc3)C2=O)o1,86.4%,0% (active),102%,13.6%,92.2%,90.7%,79.1%,52.2%,73%,112%,77.4%,93.3%,71.1%,64.5%,118%,–,78.2%,–
COC(=O)c1[nH]c(=O)c(C#N)c(C(=O)OC)c1C(=O)c1ccccc1,107%,101%,113%,97.5%,101%,105%,107%,84.4%,97.5%,110%,99.9%,102%,68.9%,99.3%,113%,–,102%,–
O=C1NC(=O)C2C(=O)NC(=O)C1C21CCc2ccccc21 (configuration not stated),115%,103%,110%,105%,116%,109%,115%,89%,100%,106%,112%,101%,93.1%,96.7%,115%,–,105%,–
CNC(=S)NC(C)(C)C,93.2%,99.8%,121%,113%,105%,105%,124%,104%,105%,89.5%,106%,103%,97.4%,102%,115%,–,106%,–
C=C[Si](OC(C)=O)(OC(C)=O)OC(C)=O,95.9%,109%,115%,110%,96.7%,97.2%,–,107%,104%,95.9%,99.6%,101%,92.9%,100%,103%,93.6%,–,–
CCOC(=O)/C(=C/c1ccc(OC)cc1)N(CC)CC,102%,99.9%,113%,116%,116%,106%,–,93.7%,107%,108%,110%,103%,103%,101%,111%,92.6%,104%,–
COC(=O)Nc1nc2ccc(C(=O)c3ccc(F)cc3)cc2[nH]1,-27.1% (active),6.47% (active),27.3%,55.5%,42.6%,–,-74.4% (active),-5.44% (active),-5.09% (active),32%,-60.2% (active),24.8%,15.6%,14.2%,16.1%,112%,-4.55% (active),–
